Bioassay records: PubChem BioAssay, National Center for Advancing Translational Sciences (NCATS)
Pf growth 48h = Primary qHTS for delayed death inhibitors of the malarial parasite plastid, 48 hour incubation | P. falciparum luciferase growth in erythrocytes, 48 h | Potency, µM (titrated, usually from 28.7 µM), usual class: inhibitors | 310,000 compounds, 5.9% hits
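Growth was read as firefly luciferase luminescence after a 48 h, 37 C, 5% CO2 exposure of compounds to reporter-bearing P. falciparum cultures (0.1% parasitemia, 2% hematocrit final) in Albumax-supplemented RPMI 1640.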
Shiga toxin inh = A qHTS for Small Molecule Inhibitors of Shiga Toxin; Vero cells, Shiga toxin protein synthesis inhibition reporter; inhibition, % at 38.7 µM; 290,000 compounds, 9.2% hits; in the data active = inhibition mostly above about 28%, no sharp cut-off; inactive = mostly below about 43%
Pf growth 96h = Primary qHTS for delayed death inhibitors of the malarial parasite plastid, 96 hour incubation; P. falciparum luciferase reporter growth, 96 h; Potency, µM (series often up to 28.7 µM), actives largely listed as inhibitors; 320,000 compounds, 6.9% hits; AID 504834, 2011
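Erythrocytes infected with luciferase-expressing P. falciparum were dispensed at 2% hematocrit and 0.05% parasitemia (final), then incubated with compounds 96 hours at 37 C in 5% CO2. Luminescence after detection reagent addition reported growth.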
NS1 function inh = qHTS Assay for Inhibitors of Influenza NS1 Protein Function; AID 2326, 2010; 270,000 compounds, 0.4% hits; Potency, µM (highest dose often 46.1 µM); calls by dose curve; note: actives are rising curves; nearly all actives have a fitted effect of over 50% in size
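Compounds were scored for reversing the slow growth caused by influenza A NS1 in S. cerevisiae, measured by optical density at 600 nm. Assay medium contained 2% galactose at pH 6.0; NS1-free yeast of the same strain were the positive control.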
Cycloheximide cs = Cycloheximide Counterscreen for Small Molecule Inhibitors of Shiga Toxin; 300,000 compounds, 12% hits; cell reporter, cycloheximide protein synthesis inhibition counterscreen; max response, %; in the data active = max response mostly above about 13%, no sharp cut-off; inactive = mostly below about 14%; note: read at 38.3 µM for the half of the compounds with a filed dose
Of the large screens only hits and unclear results are named; the others gave an inactive call. Compounds with a hit are over-represented: about 21% of the library has one in this group of screens. Unless noted, calls come from the whole dose curve; as a rule, active = well fitted inhibition curve with a large enough effect; inconclusive = small, poorly fitted or top-dose-only effect, or another doubt; inactive = no such curve, though single readings can be large or run the other way.

COCCn1c(C)cc(C(=O)COC(=O)c2ccc([N+](=O)[O-])o2)c1C	Shiga toxin inh 123, Cycloheximide cs 46 (no result: NS1 function inh)
CCOc1ccc(-c2nc(CSCC(=O)N3CCN(c4cccc(OC)c4)CC3)c(C)o2)cc1	Shiga toxin inh 75, Pf growth 96h inconclusive, Cycloheximide cs 16 (no result: Pf growth 48h)
CCOC(=O)NC(=O)/C(C#N)=N\Nc1ccc(Cl)cc1	Pf growth 96h inconclusive (no result: Pf growth 48h)
CC1C=CCC2C(=O)N(c3cccc(C(=O)N4CCN(c5ccc(F)cc5)CC4)c3)C(=O)C12 (stereo not drawn)	none (no result: Pf growth 96h)
O=S(=O)(Nc1nc(-c2ccccc2)cs1)c1cccc(C(F)(F)F)c1	none
CN(C)S(=O)(=O)c1cccc(NC(=O)c2cc(=O)[nH]c(=O)[nH]2)c1	none
CC1CCc2c(C(=O)Oc3cccc(-n4cnnn4)c3)csc2C1 (stereo not drawn)	Pf growth 48h 5.86µM, Pf growth 96h inconclusive
Cc1ccsc1/C=C(\C#N)C(=O)NCc1cccnc1	none
C=CCOc1cccc(C2/C(=C(\O)c3ccc(F)cc3)C(=O)C(=O)N2CCN(C)C)c1 (stereo not drawn)	none (no result: Pf growth 96h)
Cc1cc(NC(=O)CCCn2ccc([N+](=O)[O-])n2)n(Cc2ccc(F)cc2)n1	none (no result: NS1 function inh)
Cc1ccc(/C=N/N2CCN(Cc3ccccc3)CC2)cc1	Cycloheximide cs 17 (no result: NS1 function inh)
COc1ccc(OCC(=O)Nc2ccc(N3CCOCC3)c(Cl)c2)cc1	Pf growth 48h inconclusive (no result: Pf growth 96h)
O=C(c1ccoc1)N1CCCC(Nc2ccc(F)c(F)c2)C1 (stereo not drawn)	none
OC1CCN(c2c3c(nc4cc(-c5cccc(F)c5)nn24)CCCC3)CC1	Pf growth 48h 9.28µM, Cycloheximide cs 32.6
CC(=O)c1cccc(NC(=O)c2ccc(NS(C)(=O)=O)cc2)c1	none (no result: Pf growth 96h)
COc1ccc(OCCn2cc(C=O)c3ccccc32)cc1	Pf growth 96h inconclusive
CCOC(=O)C1CCCN(C(=O)c2cccc(S(=O)(=O)N3CC(C)OC(C)C3)c2)C1 (stereo not drawn)	Pf growth 48h inconclusive, Pf growth 96h inconclusive
CCc1cccc2c1NC(=O)C21OCCO1	Pf growth 96h inconclusive
CC(C)C(=O)OCC(=O)NCc1ccccc1Cl	Cycloheximide cs 29 (no result: NS1 function inh)
COc1ccc(C(CCN2CCCC2)c2c(O)cc(OC)cc2OC)cc1 (stereo not drawn)	Pf growth 48h inconclusive, Pf growth 96h 2.94µM, NS1 function inh inconclusive
CCNc1nc(OCCNC(C)=O)nc(N(C)C)n1	Pf growth 96h 1.47µM, NS1 function inh inconclusive
COc1ccc(NC(=O)CCSc2ccc3ccccc3n2)cc1	none
COc1cc(/C=N/N=C2/C(=O)Nc3ccccc32)ccc1O	Pf growth 96h inconclusive, Cycloheximide cs 23
COc1ccc2c(C)cc(SCC(=O)N3CCOCC3)nc2c1	Pf growth 96h 0.19µM
COc1ccccc1C(=O)N=c1sc2c(C)ccc(OC)c2n1C	Shiga toxin inh 107, Cycloheximide cs 40
CC(C)N(CCCNC(=O)c1ccc(N2CCCC2=O)cc1)Cc1ccccc1	Pf growth 96h 1.3µM (no result: NS1 function inh)
O=S1(=O)CCN(Cc2csc(-c3cccs3)n2)CC1	Shiga toxin inh 68, Cycloheximide cs 31
O=C(O)CSCC(=O)N1CCN(c2cc(C(F)(F)F)nc3ccccc23)CC1	none
CCC/C(=N\NC(=O)c1cccc(C)c1)c1ccccc1	Shiga toxin inh 59.3, Cycloheximide cs 56.4
CCOC(=O)CC(=O)CSc1nc2ccc(C)cc2cc1C#N	Shiga toxin inh 107, Cycloheximide cs 37
N#CCCn1cc(CNCc2ccccc2)c(-c2cccc([N+](=O)[O-])c2)n1	none
CS(=O)c1ccccc1COC(=O)Nc1ccccc1 (stereo not drawn)	none (no result: NS1 function inh)
O=C(O)CC/C(=N\NC(=O)c1ccccc1)c1cccs1	Shiga toxin inh 109, Cycloheximide cs 49 (no result: NS1 function inh)
O=C(CSc1nnnn1-c1ccc(F)cc1)NCc1cccs1	Pf growth 96h inconclusive
CCOC(=O)N1CCN(CCC(=O)Nc2cccc(Br)c2)CC1	none
O=C(Oc1cccc(C(=S)N2CCOCC2)c1)c1ccc([N+](=O)[O-])cc1	none
Cc1nc2sc(C(c3cccs3)N3CC(C)CC(C)C3)c(O)n2n1 (stereo not drawn)	Pf growth 48h 6.57µM, Pf growth 96h inconclusive
CCc1nc2ccccc2c(C(=O)O)c1C	none (no result: Pf growth 96h)
CN(C)c1ccc(NC(=O)c2ccc3nsnc3c2)cc1	Shiga toxin inh 160, NS1 function inh inconclusive, Cycloheximide cs 46
Cc1ccc(S(=O)(=O)NC2=NCN(CCOC(=O)c3ccc([N+](=O)[O-])cc3)CN2)cc1	none (no result: Pf growth 48h)
O=C(CNC(=O)c1ccco1)N/N=C/c1ccccc1[N+](=O)[O-]	Pf growth 96h 0.93µM (no result: NS1 function inh)
O=C1c2ccccc2-c2ccc(C(=O)N3CCOCC3)cc21	Cycloheximide cs 22 (no result: Pf growth 96h)
COc1ccc(CC(=O)Nc2cc(C)on2)cc1	none
CN(C(=O)c1cc(-c2ccccc2)on1)C1CCCCC1	Shiga toxin inh 73, Cycloheximide cs 37
Cc1ccc(NP(=O)(Nc2ccc(C)cc2)Nc2ccc(C)cc2)cc1	Pf growth 48h 11.7µM, Pf growth 96h inconclusive (no result: NS1 function inh)
O=C(Nc1c(-c2ccccc2)nc2ccccn12)c1ccccc1F	none (no result: Pf growth 48h)
COc1cc(SC)ccc1C(=O)Nc1nc2ccccc2[nH]1	Pf growth 48h inconclusive, Pf growth 96h 0.17µM
COc1cc(/C=C2/C(=N)N3N=C(CC(=O)N4CCOCC4)SC3=NC2=O)ccc1OCc1ccccc1	Shiga toxin inh 35, Cycloheximide cs 21
CCN(CC)S(=O)(=O)c1ccc(N2CCOCC2)c(NC(=O)c2cccc(C#N)c2)c1	Pf growth 48h inconclusive, Pf growth 96h inconclusive
CCc1nnc(NC(=O)CSc2nc3cc(OC)ccc3cc2C)s1	none (no result: NS1 function inh)
O=C(COc1ncnc2ccc(Br)cc12)NCc1ccc2c(c1)OCO2	none (no result: Pf growth 96h)
CCOc1ccc(N/N=C(/C#N)C(N)=O)cc1	Shiga toxin inh 46, Cycloheximide cs 31
CCc1cccc2c(C(=O)COC(=O)c3c(C)noc3C)c[nH]c12	none
CCC(C)Nc1nc(N)c([N+](=O)[O-])c(Nc2cc(OC)ccc2OC)n1 (stereo not drawn)	Pf growth 48h inconclusive, Pf growth 96h inconclusive
Cc1nc2ccccc2n1CC(O)Cn1c2ccccc2c2ccccc21 (stereo not drawn)	Pf growth 48h 12µM (no result: Pf growth 96h)
